Experimental data published in PubChem BioAssay AID1259400 (National Center for Advancing Translational Sciences (NCATS), 2018).
“And” between values parts separate entries of the source, which are not always exact repeats. Identical values can stand only once. In all, about 350,000 compounds went through this assay and about 2,100 (0.6%) were called active. About 1% were inconclusive and are not listed.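 How the source made its calls: active means activity change of -60% or lower, but not beyond a set lower limit; inconclusive means change between -60% and -40%, or beyond the set limit; inactive means change above -40%.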 What follows is part of a selection rich in actives, with near analogues and random picks from the rest. A structure can be active in one record and inactive in another.

molecular target: Relaxin receptor 1 (Homo sapiens) (UniProt Q9HBX9); test: qHTS Assay for Antagonists of the Relaxin Receptor RXFP1; details: HEK293-RXFP1, relaxin-stimulated cAMP HTRF, 30 min; at 57.5 µM; stronger effect = lower value
Sequence (Q9HBX9 whole entry, looked up): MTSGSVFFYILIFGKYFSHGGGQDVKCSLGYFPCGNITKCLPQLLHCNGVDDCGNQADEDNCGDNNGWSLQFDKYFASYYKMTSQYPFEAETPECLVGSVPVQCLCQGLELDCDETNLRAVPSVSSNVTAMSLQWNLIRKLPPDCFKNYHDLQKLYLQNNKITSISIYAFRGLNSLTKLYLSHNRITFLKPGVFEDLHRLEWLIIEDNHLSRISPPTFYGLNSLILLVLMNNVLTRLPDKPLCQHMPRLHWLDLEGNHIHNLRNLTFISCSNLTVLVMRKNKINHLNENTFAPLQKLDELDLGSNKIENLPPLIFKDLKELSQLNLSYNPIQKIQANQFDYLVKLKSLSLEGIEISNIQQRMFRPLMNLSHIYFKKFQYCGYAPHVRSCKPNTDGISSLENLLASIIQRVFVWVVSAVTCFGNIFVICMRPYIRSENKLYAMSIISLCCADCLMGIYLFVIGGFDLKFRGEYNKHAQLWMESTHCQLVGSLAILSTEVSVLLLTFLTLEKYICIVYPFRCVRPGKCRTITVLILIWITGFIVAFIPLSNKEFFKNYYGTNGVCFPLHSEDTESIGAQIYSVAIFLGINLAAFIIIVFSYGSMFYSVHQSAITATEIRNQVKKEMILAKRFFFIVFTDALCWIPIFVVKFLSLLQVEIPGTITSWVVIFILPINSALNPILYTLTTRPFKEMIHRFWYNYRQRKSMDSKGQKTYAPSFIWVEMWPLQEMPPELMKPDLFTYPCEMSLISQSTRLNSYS
On the % scale 0 is the no-effect control and ±100 the full control effect.

Row | SMILES | activity change, negative = inhibition
1 | CCn1c(CSc2nc(C)cc(C)n2)nnc1SCC(N)=O | 13.9% (inactive)
2 | O=C1C=C(c2ccc(Cl)cc2)C(=O)N1Nc1ccccc1 | -62.4% (active)
3 | COc1cc(/C=C2/C(=O)NN(c3ccc(F)cc3)C2=O)cc([N+](=O)[O-])c1O | -12.2% (inactive)
4 | COc1ccc(CNC(=O)CSCc2nc(-c3ccccc3F)oc2C)cc1 | -25.8% (inactive)
5 | COc1ccc(CNC(=O)c2ccc(NC(=O)N3CC4CCCN4c4ccccc43)cc2)cc1 (centres undefined) | -9.24% (inactive)
6 | CCc1nc2nc(C)cc(Nc3ccc(F)c(Cl)c3)n2n1 | -7.58% (inactive)
7 | CCOc1ccc(-c2cc(C)n3nc(C(=O)Nc4ccc(C)c(C)c4)cc3n2)cc1 | -24% (inactive)
8 | c1ccc2c(NC3C4CC5CC(C4)CC3C5)nc(N3CCOCC3)nc2c1 (centres undefined) | -78.7% (active)
9 | O=C(O)c1ccc(N/N=C/c2cn(-c3ccccc3)nc2-c2cccs2)cc1 | -105% (active)
10 | Cc1cccc(Cn2c(SCc3ccc(C(=O)N4CCC(C)CC4)cc3)nc3ccncc32)c1 | -27.4% (inactive)
11 | COc1ccc(Cl)cc1N(CC(=O)N1CCCCC1)S(C)(=O)=O | 15.3% (inactive)
12 | O=C(CSc1nc(=O)[nH]c2c1CCCC2)Nc1cc(C(F)(F)F)ccc1Cl | 6.44% (inactive)
13 | Cc1nn(C)cc1/C=N/NC(=O)c1sc2ccccc2c1Cl | -67.1% (active)
14 | COc1ccc(OC)c(CNC(=O)C2CCCN(c3nc4ccccc4o3)C2)c1 (centres undefined) | 24.2% (inactive)
15 | Cc1cc(C)n2nc(SCC(N)=O)nc2n1 | -10.1% (inactive)
16 | CCN1CCN(C(=O)N[C@@H](C(=O)N[C@@H]2C(=O)N3[C@@H]2SC(C)(C)[C@H]3C(=O)O)c2ccccc2)C(=O)C1=O | -3.73% (inactive)
17 | CCOc1ccc(-c2nonc2NC(=O)c2oc3ccc(C)cc3c2C)cc1OCC | 6.02% (inactive)
18 | S=c1[nH]nc(-c2cc(-c3ccccc3)n[nH]2)n1/N=C/c1c2ccccc2cc2ccccc12 | -78.7% (active)
19 | COc1ccc(CCNC(=O)c2cn(C)c3ccc(S(=O)(=O)N(C)C4CCCCC4)cc3c2=O)cc1OC | -10.4% (inactive)
20 | NC(=O)COc1ccc(/C=N/NC(=O)C2CCCN2S(=O)(=O)c2ccc(Cl)cc2)cc1 (centres undefined) | -2.72% (inactive)
21 | CCCSc1ncc(Cl)c(C(=O)Nc2c(C(=O)Nc3ccccc3)oc3ccccc23)n1 | 4.58% (inactive)
22 | COC(=O)c1c(NC(=O)c2cc(=O)c3c(C)cc(C)cc3o2)sc2c1CCCC2 | 3.21% (inactive)
23 | Cc1ccc(-c2cnc(NCc3ccc(C(C)C)cc3)n2C)cc1 | -10.2% (inactive)
24 | CCOC(=O)N1CCc2c(sc(NCc3cccc(F)c3)c2C(=O)Nc2ccccc2OCC)C1 | -69.1% (active)
25 | CCc1nc2ccc(C(=O)N3CCN(c4cc(Cl)ccc4C)CC3)cc2nc1CC | -64.4% (active)
26 | CCOc1ccc(NC(=O)c2c(NCc3cccc(OC)c3OC)sc3c2CCC3)cc1 | -17.6% (inactive)
27 | Cc1ccccc1CN1C(=O)c2ccccc2Sc2ccc(C(=O)NCCCN3CCOCC3)cc21 | -22.1% (inactive) and -63.9% (active)

Row | SMILES | activity change, negative = inhibition
28 | Cc1ccc(C(C(=O)NCC2CCCO2)N(C(=O)c2snc(C(N)=O)c2N)c2ccc(C(C)C)cc2)o1 (centres undefined) | -74% (active)
29 | CC(C)OC(=O)c1ccc(NCc2cc(O)ccc2O)cc1Cl | -85.7% (active)
30 | CCc1nnc(SCc2c(F)cccc2Cl)c2cc3sccc3n12 | 3.15% (inactive)
31 | COc1cccc(C(c2c(O)cc(C)n(Cc3ccco3)c2=O)N2CCN(c3ccccc3)CC2)c1 (centres undefined) | -4.37% (inactive)
32 | CC(=O)C1=C(C)NC(C)=C(C(C)=O)C1c1cn(-c2ccccc2)nc1-c1cccs1 | -18.3% (inactive)
33 | Cc1cccc(NC(c2cccc(F)c2)c2ccc3ccc(C)nc3c2O)n1 (centres undefined) | -1.75% (inactive)
34 | COC(=O)c1ccccc1NC(=O)C(Cc1ccccc1)N1Cc2ccccc2C1=O (centres undefined) | -13.9% (inactive)
35 | OCC(CO)(CO)NCc1ccc(-c2ccccc2)cc1 | -7.18% (inactive)
36 | CC1(C)CC(=O)C=C(N2CCOCC2)C1 | -12.6% (inactive)
37 | CC(O)COc1ccccc1 (centres undefined) | 1.89% (inactive)
38 | Cc1ccc2nsnc2c1NC(=O)c1ccccc1[N+](=O)[O-] | -9.18% (inactive)
39 | COc1ccc2c(c1)Cc1sc(NC(=O)c3ccccc3Br)nc1-2 | -16.9% (inactive)
40 | CC(=N\NC(=O)c1cc(Br)ccc1O)/C(=N/O)C(=O)Nc1ccccc1 | -80.9% (active)
41 | O=C(C[n+]1ccc2c(c1)nnn2-c1ccccc1)c1ccc(Cl)cc1 | -11.1% (inactive)
42 | CCCCOCCOC(=O)c1cccnc1 | 8.56% (inactive)
43 | COc1ccc(NC(=O)CSc2nccn2C2CCCC2)cc1OC | 6.9% (inactive)
44 | Cn1c(C(=O)N2CCC(C(=O)N3CCN(c4ccccc4)CC3)CC2)cc2sccc21 | -7.62% (inactive)
45 | CCOc1ccc(N(C(=O)c2snc(C(N)=O)c2N)C(C(=O)NCC2CCCO2)c2c[nH]c3ccccc23)cc1 (centres undefined) | -6.04% (inactive)
46 | CC(=O)c1c(C)[nH]c(=S)c(C#N)c1-c1ccc(F)cc1 | 7.17% (inactive)
47 | CC(C)(CCl)C(=O)Nc1ccc(Sc2ccc(F)cc2)cc1 | -28.2% (inactive)
48 | CC(=O)OC1=C(C(C)=O)N(Cc2ccccc2)S(=O)(=O)c2ccccc21 | -3.88% (inactive)
49 | Cc1ccc(Nc2c(-c3ccc(N(C)C)cc3)nc3nc[nH]n23)cc1 | -4.77% (inactive)
50 | OCCN(Cc1ccccc1)Cc1ccc(Cl)cc1 | -15.6% (inactive)
51 | COc1ccc(OC)c(NC(=O)/C=C/c2ccc(C)o2)c1 | -0.228% (inactive)
52 | CCN(CC)CCN(C(=O)c1ccc2c(c1)CCCC2)c1nc2c(OC)cccc2s1 | -18.9% (inactive)
53 | O=C(NCCCO)c1nn(-c2ccc(Cl)cc2)nc1CO | -16.3% (inactive)
54 | CCCCOc1ccc(CN2C(=O)C(=O)c3cc(Br)cc(C)c32)cc1OC | -71.4% (active)
